Screening data: PubChem BioAssay, National Center for Advancing Translational Sciences (NCATS)
D2 antag – HTS Assay for Allosteric Antagonists of the Human D2 Dopamine Receptor: Primary Screen for Antagonists; D(2) dopamine receptor (Homo sapiens), P14416; HEK293 TREx D2 cells, calcium flux, dopamine EC80; inhibition, % at 10 µM; actives 2% (n = 340,000); AID 485344, 2010; in the data active = inhibition above about 30%; inactive = below that, where a call was filed
Target sequence (P14416 whole entry, looked up): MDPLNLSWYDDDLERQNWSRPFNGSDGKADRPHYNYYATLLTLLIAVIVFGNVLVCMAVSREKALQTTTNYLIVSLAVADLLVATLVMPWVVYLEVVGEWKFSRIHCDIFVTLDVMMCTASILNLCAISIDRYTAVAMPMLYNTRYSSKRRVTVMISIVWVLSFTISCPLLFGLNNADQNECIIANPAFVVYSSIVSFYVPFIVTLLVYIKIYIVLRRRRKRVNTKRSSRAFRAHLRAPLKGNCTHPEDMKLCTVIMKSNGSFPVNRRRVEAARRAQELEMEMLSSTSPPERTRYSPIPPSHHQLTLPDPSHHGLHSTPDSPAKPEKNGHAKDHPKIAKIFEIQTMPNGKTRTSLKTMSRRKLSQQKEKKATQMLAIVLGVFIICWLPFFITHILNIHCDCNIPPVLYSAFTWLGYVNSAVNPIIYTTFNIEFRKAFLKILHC
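Dopamine at EC80 is the agonist stimulus; test compounds precede it by 180 s. Calcium flux read kinetically in a force-coupled, inducible HEK293 T-REx D2 cell line.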
D2 PAM-1 – HTS Assay for Positive Allosteric Modulators of the Human D2 Dopamine Receptor: Primary Screen for Potentiators; D(2) dopamine receptor (Homo sapiens), P14416; HEK293 T-REx D2, calcium flux, EC20 dopamine potentiation; potentiation, % at 10 µM; actives 0.34% (n = 340,000); AID 485347, 2010;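 active = potentiation over 3 SD above the plate norm, cut at about 30% in these data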
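Potentiation of an EC20 dopamine calcium response is measured in a force-coupled, tetracycline-inducible Hek293 Trex D2 line. Compound-only kinetic reads over 180 s flag agonists before dopamine addition.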
D2 ag-1 – Beta-Arrestin HTS for Positive Allosteric Modulators of the Human D2 Dopamine Receptor: Agonists | D(2) dopamine receptor (Homo sapiens), P14416 | DiscoveRx PathHunter D2 beta-arrestin, luminescence, 90 min; 100% = 57 uM dopamine signal | activation, % (test concentration not listed) | actives 0.084% (n = 360,000) | AID 624465, 2012; in the data active = activation above about 40%; inconclusive = between about 15% and that limit
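DiscoveRx PathHunter D2 beta-arrestin cells (2,100/well) attached overnight, then compound-stimulated 90 min at 37 C in HBSS/10 mM HEPES/0.1% Tween-20 buffer; beta-galactosidase complementation read by luminescence after 1 h at ambient temperature. Dopamine 57 uM final (EC100) as control.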
D2 ag-2 – HTS Assay for Allosteric Agonists of the Human D2 Dopamine Receptor: Primary Screen for Agonists; D(2) dopamine receptor (Homo sapiens), P14416; HEK293 T-REx D2 cells, calcium flux agonist mode; activation, % at 2 µM; actives 0.53% (n = 340,000); AID 485358, 2010;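 active = activation over 3 SD above normal in the single-dose calcium agonist read, cut at about 30% in these data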
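In this primary screen, compounds producing a positive calcium signal within 180 s of addition to tetracycline-induced, force-coupled HEK293 Trex D2 cells are flagged; cells are dye-loaded with a no-wash calcium kit beforehand.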
D2 PAM-2 – Beta-Arrestin HTS for Positive Allosteric Modulators of the Human D2 Dopamine Receptor: Potentiators | D(2) dopamine receptor (Homo sapiens), P14416 | actives 0.23% (n = 360,000) | potentiation, % (concentration not given with the values) | DiscoveRx D2 beta-arrestin cells, luminescence, 90 min; 100% = 57 uM dopamine signal; in the data active = potentiation above about 50%; inconclusive = mostly about 30% to 49%
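D2 cells co-treated with compound plus 50 nM dopamine (EC20) for 90 min at 37 deg C to detect potentiation. Beta-arrestin recruitment was read as enzyme-fragment luminescence after 1 h at ambient temperature. Full response was set by 57 uM dopamine.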
Large screens that a line does not name were inactive. An excerpt weighted towards active compounds, which were near 2.4% of everything screened.

Cc1nc(-c2ccc(F)cc2)c(CC(=O)N(C)CC(=O)Nc2ccc(Br)cc2C)s1	D2 antag 58
COc1ccc(-n2c(CCC(=O)O)ccc2-c2ccccc2)c(OC)c1	none (no result: D2 antag, D2 ag-1, D2 PAM-2)
COc1ccccc1Nc1nc2ccc(Cl)cc2nc1-n1nc(C)cc1C	none (no result: D2 antag, D2 ag-1, D2 PAM-2)
Nc1ccc2oc(-c3ccccn3)nc2c1	D2 PAM-1 50
Cn1cccc1-c1cc(C(=O)N/N=C/c2ccc(F)cc2)[nH]n1	D2 antag 61 (no result: D2 PAM-1)
CCc1ccc(-c2nc(CN3CCCC(C(=O)N4CCN(c5cc(Cl)ccc5C)CC4)C3)c(C)o2)cc1 (configuration not stated)	none (no result: D2 antag, D2 ag-1, D2 PAM-2)
CCC1CCCCN1CCCNC(=O)c1ccc2c(c1)N(Cc1ccc(Cl)cc1)C(=O)c1ccccc1S2(=O)=O (configuration not stated)	none (no result: D2 antag, D2 ag-1, D2 PAM-2)
Cc1cc(C(=O)Nc2ccc([N+](=O)[O-])cn2)cs1	D2 antag 30.5
COc1cccc(CNCc2cccc(Br)c2)c1OC	D2 antag 36
Cc1c(C(=O)NCCN(C)C)oc2ccc(S(=O)(=O)N3CCC4(CC3)OCCO4)cc12	D2 antag 33.4 (no result: D2 PAM-1)
Cn1ccnc1SCC(=O)Nc1ccc(Cl)cn1	D2 antag 31
CCOC(=O)c1c(Nc2ccc(C)cc2)nnc(-c2ccccc2)c1-c1ccccc1	none (no result: D2 antag, D2 ag-1, D2 ag-2, D2 PAM-2)
Cc1ccccc1CNC(=O)CCCn1c(=O)c2cccn2c2ccccc21	none (no result: D2 antag, D2 ag-1, D2 PAM-2)
Cn1c(CCC(=O)O)nc2cc(S(=O)(=O)N3CCCCC3)ccc21	D2 antag 33
COc1ccc(Nc2nc3ccc(C)cc3nc2-n2nc(C)cc2C)cc1Cl	none (no result: D2 antag, D2 ag-1, D2 PAM-2)
COc1cc(C(=O)OCCn2c(=O)c3c(ncn3CCN(C)C)n(C)c2=O)cc(OC)c1OC	D2 antag 33.8
COc1ccc(CCNCC(=O)Nc2ccc(C)c(S(=O)(=O)N(C)C)c2)cc1	D2 antag 32.8
O=C(O)c1nc(-c2ccccc2)n(-c2cccc(C(F)(F)F)c2)n1	D2 PAM-1 44
O=C(NCCCN1CCCC1)Nc1ccc(F)cc1	none
COc1ccc(OCC(O)Cn2c(NCCO)nc3c2c(=O)n(C)c(=O)n3C)cc1 (configuration not stated)	none (no result: D2 antag, D2 ag-1, D2 PAM-2)
Cc1nn(Cc2ccc([N+](=O)[O-])cc2)c(=O)n1-c1ccc(F)cc1	none
Nc1cc2c(cc1[N+](=O)[O-])OCCO2	D2 antag 47
COc1ccc(Nc2cc(C(=O)NCCCN(C)Cc3ccccc3)c3ccccc3n2)cc1OC	none (no result: D2 antag, D2 ag-1, D2 PAM-2)
CCOC(=O)c1cccc(NC(=O)Nc2ccc3c(c2)N(C)C(=O)c2ccccc2S3)c1	none (no result: D2 antag, D2 ag-1, D2 PAM-2)
CCOC(=O)c1ccc(N2CCN(c3ccccc3F)CC2)c(NC(=O)Nc2ccc(Cl)c(Cl)c2)c1	none (no result: D2 antag, D2 ag-1, D2 PAM-2)
CCC(C)NCCOc1ccc(C)cc1[N+](=O)[O-] (configuration not stated)	D2 antag 54
Cc1cc(C(=O)Cn2nc(C(=O)O)c3ccccc3c2=O)c(C)n1-c1ccc(OC(F)F)cc1	D2 PAM-1 36
Cc1ccc(NC(=O)CN2C(=O)NC(C)(c3ccc(Cl)cc3)C2=O)cc1 (configuration not stated)	none
CCc1c(-c2ccccc2)nc2ccccc2c1C(=O)NC(C)c1ccccc1 (configuration not stated)	none (no result: D2 antag, D2 ag-1, D2 PAM-2)
CCc1ccccc1NC(=O)NC1CC2CCC(C1)N2Cc1ccco1 (configuration not stated)	D2 antag 32
Cc1nc2sccn2c(=O)c1S(=O)(=O)N1CCN(c2ccc(F)cc2)CC1	none
CCCCNC(=O)c1sc(=S)n2c1[nH]c(=O)c1ccccc12	D2 antag 33
CC(=O)Nc1ccc(Oc2sc(C(=O)c3ccccc3)c(N)c2C#N)cc1	D2 antag 31
COc1ccc(S(=O)(=O)N(CC(=O)N2CCC(C)CC2)c2ccc(C)cc2)cc1	none (no result: D2 antag, D2 ag-1, D2 PAM-2)
COc1ccc2ccccc2c1/C=N/NC(=O)c1ccccc1F	none
COc1ccc(-c2ccc(-c3noc(-c4ccccc4)n3)c(OC)n2)cc1	D2 antag 31
Cc1cc(C(=O)COC(=O)Cn2cnc3c2c(=O)n(C)c(=O)n3C)c(C)n1C	D2 antag 45
CCN(CC)CCCNC(=O)c1cc2c(=O)n(C)c3ccccc3c2n1C	none
COc1cc(Br)cc(/C=N/N(CCO)C2=NS(=O)(=O)c3ccccc32)c1OC	D2 antag 38
CCC(C)c1ccccc1OCCOCCN1CCCC1 (configuration not stated)	D2 antag 54
COc1ccc2cc(C(C)C(=O)N3CCC(C(N)=O)CC3)ccc2c1 (configuration not stated)	D2 PAM-1 32
COc1ccc(Cc2nc(-c3ccccn3)no2)cc1	D2 antag 34.2
Cc1cccn2c(=O)nc(SCC(=O)N3CCCCC3)nc12	none
Cc1cccc(NC(=S)NNC(=O)CCn2cc(C)cn2)c1	D2 PAM-1 45
Cc1ccc(N2C(=O)CS(=O)(=O)C23C(=O)N(Cc2ccccc2C)c2ccccc23)cc1Cl (configuration not stated)	none (no result: D2 antag, D2 ag-1, D2 PAM-2)
Cc1cc(NC(=O)COc2coc(CN3CCN(c4ccc(F)cc4)CC3)cc2=O)no1	none
O=C(Nc1cccc(Cl)c1)NC1CC2CCC(C1)N2Cc1ccco1 (configuration not stated)	D2 antag 64
COc1ccccc1CNC(=O)CSc1nc2nc(C)c(Cc3ccccc3Cl)c(C)n2n1	none (no result: D2 antag, D2 ag-1, D2 PAM-2)
CN(CC(=O)Nc1ccccc1Cl)C(=O)COC(=O)c1ccc([N+](=O)[O-])cc1Cl	D2 ag-1 inconclusive, D2 PAM-2 53
Cc1cccn2c(=O)nc(SCC(=O)N3CCCCCC3)nc12	D2 antag 31
CCOc1ccc(CCNC(=O)C2=C(C)C(=O)OC23CCCCC3)cc1	none (no result: D2 antag, D2 ag-1, D2 PAM-2)
O=C(CN1CCN(c2ccccc2)CC1)N1CCc2[nH]c3ccccc3c2C1	D2 ag-2 36.1
O=C(CN1CCN(CCC(=O)Nc2ccccc2F)CC1)Nc1ccc(Cl)cc1	D2 antag 129
Cc1cccc(CSc2cn(CC(=O)N3CCOCC3)c3ccccc23)c1	D2 antag 35
COc1ccccc1CNC(=O)c1ccc(N2Cc3cccc(OC)c3Oc3ncccc32)s1	none (no result: D2 antag, D2 ag-1, D2 ag-2, D2 PAM-2)
CCNc1nc(CSc2ccccc2)nc2sc(C)c(C)c12	D2 antag 39
CC1CCN(C(=O)Cn2cc(SCC(=O)Nc3ccccc3C(F)(F)F)c3ccccc32)CC1	none (no result: D2 antag, D2 ag-1, D2 PAM-2)
COc1ccc(CCCNC(=O)C2(C)Cc3c(-c4cccc(C(N)=O)c4)ccnc3O2)cc1 (configuration not stated)	D2 ag-1 76.4 (no result: D2 antag, D2 PAM-1, D2 ag-2)
COc1ccccc1N1CCN(C2CCN(C(=O)c3cc(OC)c(OC)c(OC)c3)CC2)CC1	none
